Test results: PubChem BioAssay

How the values were obtained:
[1] = system: Botulinum neurotoxin type F light chain protease (Clostridium botulinum); experiment: Clostridium botulinum type F light chain protease inhibitors, microsphere substrate cleavage, validation (AID 588459); details: multiplex microsphere protease substrate cleavage assay, flow cytometry; at 10 µM; hits give high values
[2] = target: Botulinum neurotoxin type A (Clostridium botulinum) (UniProt P0DPI0); experiment: BoNT/A light chain protease inhibitors, biochemical, multiplex microsphere flow cytometry, validation set (AID 588460); details: at 10 µM, hits give high values
Chain of Botulinum neurotoxin type A (Clostridium botulinum) (P0DPI0 whole entry, looked up): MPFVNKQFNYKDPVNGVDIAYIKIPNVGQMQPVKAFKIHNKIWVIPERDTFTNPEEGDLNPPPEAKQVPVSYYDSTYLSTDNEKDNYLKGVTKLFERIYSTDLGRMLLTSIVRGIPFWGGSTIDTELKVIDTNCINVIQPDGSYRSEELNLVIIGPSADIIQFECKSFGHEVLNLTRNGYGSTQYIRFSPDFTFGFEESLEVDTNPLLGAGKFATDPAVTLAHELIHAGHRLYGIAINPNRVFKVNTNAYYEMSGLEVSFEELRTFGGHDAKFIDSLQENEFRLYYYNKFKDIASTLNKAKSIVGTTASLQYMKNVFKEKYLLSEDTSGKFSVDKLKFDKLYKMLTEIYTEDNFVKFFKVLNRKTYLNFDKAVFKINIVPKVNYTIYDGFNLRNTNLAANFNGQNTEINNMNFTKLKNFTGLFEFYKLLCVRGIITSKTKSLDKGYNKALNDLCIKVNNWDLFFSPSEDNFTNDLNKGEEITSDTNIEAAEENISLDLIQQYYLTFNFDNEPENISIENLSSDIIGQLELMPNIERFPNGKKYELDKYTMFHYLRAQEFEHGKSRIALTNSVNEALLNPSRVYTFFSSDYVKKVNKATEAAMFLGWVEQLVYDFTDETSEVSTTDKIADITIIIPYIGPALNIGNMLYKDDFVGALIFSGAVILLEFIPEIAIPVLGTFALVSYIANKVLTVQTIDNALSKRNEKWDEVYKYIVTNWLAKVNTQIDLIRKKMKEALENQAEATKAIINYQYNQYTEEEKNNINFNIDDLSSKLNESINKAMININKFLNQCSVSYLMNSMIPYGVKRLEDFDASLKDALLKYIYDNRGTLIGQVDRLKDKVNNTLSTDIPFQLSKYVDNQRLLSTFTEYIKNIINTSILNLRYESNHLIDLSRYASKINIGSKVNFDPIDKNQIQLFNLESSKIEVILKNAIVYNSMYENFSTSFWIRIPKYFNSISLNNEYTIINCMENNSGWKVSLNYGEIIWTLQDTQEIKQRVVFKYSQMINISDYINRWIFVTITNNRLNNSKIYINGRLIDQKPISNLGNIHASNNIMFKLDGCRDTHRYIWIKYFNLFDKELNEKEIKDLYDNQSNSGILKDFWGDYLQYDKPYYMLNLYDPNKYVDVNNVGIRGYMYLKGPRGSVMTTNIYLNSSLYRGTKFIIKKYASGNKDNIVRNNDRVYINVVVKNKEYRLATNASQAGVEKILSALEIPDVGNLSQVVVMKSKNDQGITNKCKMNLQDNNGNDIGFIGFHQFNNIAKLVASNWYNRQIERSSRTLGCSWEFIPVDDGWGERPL

[3] = target: Lethal factor (Bacillus anthracis) (UniProt P15917); experiment: Bacillus anthracis lethal factor inhibition, microsphere flow cytometry protease assay, validation at 10 µM (AID 588461); details: multiplex microsphere protease cleavage assay, hits give high values
Chain of Lethal factor (Bacillus anthracis) (P15917 whole entry, looked up): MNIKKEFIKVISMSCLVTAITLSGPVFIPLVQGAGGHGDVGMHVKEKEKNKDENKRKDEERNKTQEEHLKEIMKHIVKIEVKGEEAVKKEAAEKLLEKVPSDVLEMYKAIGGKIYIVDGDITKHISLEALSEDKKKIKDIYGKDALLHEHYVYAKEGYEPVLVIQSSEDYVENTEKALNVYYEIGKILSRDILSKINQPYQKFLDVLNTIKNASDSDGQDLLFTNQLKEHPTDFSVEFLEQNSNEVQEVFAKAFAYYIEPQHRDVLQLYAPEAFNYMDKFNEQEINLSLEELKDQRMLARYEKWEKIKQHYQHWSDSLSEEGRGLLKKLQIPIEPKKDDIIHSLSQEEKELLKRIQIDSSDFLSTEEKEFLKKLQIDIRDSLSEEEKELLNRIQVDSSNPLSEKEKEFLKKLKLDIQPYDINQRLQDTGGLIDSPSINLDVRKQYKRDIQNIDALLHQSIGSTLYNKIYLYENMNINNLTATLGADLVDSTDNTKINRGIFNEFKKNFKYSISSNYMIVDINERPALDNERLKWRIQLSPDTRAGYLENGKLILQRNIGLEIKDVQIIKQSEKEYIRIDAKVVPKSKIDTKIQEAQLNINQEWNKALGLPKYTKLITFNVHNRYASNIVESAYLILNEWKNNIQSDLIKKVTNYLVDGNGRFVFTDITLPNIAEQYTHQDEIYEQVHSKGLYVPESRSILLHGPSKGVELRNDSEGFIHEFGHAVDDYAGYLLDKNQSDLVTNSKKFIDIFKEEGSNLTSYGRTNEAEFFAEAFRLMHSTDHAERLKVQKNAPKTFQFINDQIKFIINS

Measured: inhibition

Cc1ccc(C(CC(=O)NCc2ccco2)c2ccc(OC(C)C)cc2)cc1 (stereo not drawn)
inactive: [1] 0.4% | [2] -1.6% | [3] -4%

Cn1nc(-c2ccc(Cl)cc2)nc2c(=O)n(C)c(=O)nc1-2
inactive: [1] -0.5% | [2] 2% | [3] 3.7%

O=C(c1ccco1)N(CCC(c1ccccc1)c1ccco1)Cc1ccco1 (stereo not drawn)
inactive: [1] -0.1% | [2] -0.1% | [3] 3.5%

O=C(c1ccc(-c2ccccc2)c(F)c1)C1CCCN(C(=O)c2cncs2)C1 (stereo not drawn)
inactive: [1] 0.6% | [2] 0.5% | [3] 1.6%

CC(CCc1ccccc1)NC(=O)/C=C/c1ccccc1 (stereo not drawn)
inactive: [1] 4.2% | [2] 0.4% | [3] 1.8%

CC(COc1ccccc1)N(CCCl)Cc1ccccc1 (stereo not drawn)
inactive: [1] 0.1% | [2] -2.7% | [3] -5.9%

O=c1cc(-c2ccccc2)oc2cc(OCc3ccccc3)cc(O)c12
inactive: [1] -0.8% | [2] -0.6% | [3] -4.8%

Cc1cc(OC(C(=O)O)c2ccccc2)c2c(C)c(Cc3ccccc3)c(=O)oc2c1 (stereo not drawn)
inactive: [1] 2% | [2] -0.1% | [3] 1.7%

CCCCCCCCNC(C)C(O)c1ccc(SC(C)C)cc1 (stereo not drawn)
inactive: [1] -4.9% | [2] -1.5% | [3] -9.4%

COc1ccc(-c2c3c(=O)n(C)c(=O)n(C)c3cn2C2CCCCC2)cc1
inactive: [1] 1.1% | [2] -1.9% | [3] -3.1%

COc1ccc2c(c1)[N+](C)(C)C(C)(C)C=C2C
inactive: [1] -0.4% | [2] 0.1% | [3] 1.6%
